Screening results from PubChem.
In the library only some 7.7% were active in any assay of this set; here they are far more common.
Sm TGR block: inhibitors of Schistosoma mansoni thioredoxin glutathione reductase; Q962Y6; actives 3% (n = 360,000); AID 485364; Potency, µM (doses to about 114 µM), for the others: at the top dose activity change, negative = inhibition, most hits filed as inhibitors; purified TGR, DTNB reduction, TNB absorbance 405 nm; also: potency is read from the fitted curve at half-maximal effect; nearly all actives have a fitted effect of over 60% in size
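TGR 20 nM + NADPH 100 uM (dispensed conc.), cpd preinc 15 min RT; start with NADPH (500 uM addition) then DTNB (15 mM addition). Kinetic TNB absorbance, 405 nm filter. Four-parameter Hill fit across titration.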
Giardia FBPA inh: inhibitors of Giardia lamblia fructose-1,6-bisphosphate aldolase; purified Giardia FBPA; Potency, µM (highest dose often 59.6 µM), inactives show at the highest dose activity, negative = inhibition, actives largely listed as inhibitors; actives 0.71% (n = 290,000); AID 2451; also: potency is read from the fitted curve at half-maximal effect; nearly all actives have a fitted effect of over 55% in size
Target sequence (A8B2U2 whole entry, looked up): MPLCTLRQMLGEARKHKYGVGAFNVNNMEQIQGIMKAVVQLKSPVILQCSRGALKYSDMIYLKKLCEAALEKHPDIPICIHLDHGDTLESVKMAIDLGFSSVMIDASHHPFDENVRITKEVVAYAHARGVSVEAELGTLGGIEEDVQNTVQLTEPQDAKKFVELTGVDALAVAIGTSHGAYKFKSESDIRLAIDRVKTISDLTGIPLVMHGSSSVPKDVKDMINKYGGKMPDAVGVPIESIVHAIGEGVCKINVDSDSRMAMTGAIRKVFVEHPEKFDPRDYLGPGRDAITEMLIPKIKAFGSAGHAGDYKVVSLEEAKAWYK
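Giardia FBPA (40 nM reagent) was preincubated 10 min at RT with compound (up to 57.5 uM final), then substrate plus GAPDH/TPI/NAD/arsenate coupling system with diaphorase/resazurin was added; resorufin fluorescence (525/598 nm) was read after 20 min.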
FMDV antiviral: antivirals against foot and mouth disease virus; Potency, µM (titrated, usually from 57.9 µM), inactives show at the top dose activity change, negative = inhibition, hits mostly inhibitors; FMDV antiviral cell-based qHTS; AID 1159524; actives 1.2% (n = 410,000); calls by dose curve; tested in HEK293T cells; also: read-out not given here; potency is read from the fitted curve at half-maximal effect; nearly all actives have a fitted effect of over 45% in size
Tb PYK inh: T. brucei pyruvate kinase inhibition. Potency, µM (doses to about 76.8 µM), for inactives: top-dose activity, negative = inhibition, hits mostly inhibitors. actives 0.12% (n = 410,000). AID 624173. Q57TT1. TbPYK enzyme, Kinase-Glo Plus ATP luminescence, 45 min; also: potency is read from the fitted curve at half-maximal effect; nearly all actives have a fitted effect of over 50% in size
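Readout: single end-point luminescence (Kinase-Glo Plus, 10 min). Reaction conditions were TbPYK/substrate plus 130 uM ADP, 45 min at RT, pH 7.2 TEA buffer. No-enzyme wells served as controls, and data were normalized before concentration-response fitting.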
HCMV inh: blocks human cytomegalovirus replication; HFF cells, HCMV-luciferase reporter, 72 h; hits give low values; activity change, negative = inhibition, % at 57.5 µM; actives 4.5% (n = 410,000); in the data active = activity change below about -60%; inconclusive = no clear call, values can overlap the other calls; inactive = above about -39%
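Screen run at 2 compound doses on HFFs infected with reporter HCMV, MOI 1 PFU/cell. Luciferase activity from cell lysates at 72 h post infection gave inhibition relative to buffer-only and Salinomycin wells.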
RE007 growth inh: less growth of the S. pombe RE007 Vpr strain; S. pombe RE007 Vpr strain, BacTiter-Glo ATP luminescence, 24 h; Potency, µM (titrated, usually from 92.2 µM), inactives show at the highest dose activity change, negative = less growth, usual class: inhibitors; actives 0.21% (n = 360,000); active = well fitted falling curve with a large enough effect; inconclusive = small, poorly fitted or top-dose-only effect; inactive = no such curve, though single readings can be large or run the other way; also: potency is read from the fitted curve at half-maximal effect; nearly all actives have a fitted effect of over 50% in size
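Fission yeast RE007 carrying one integrated HIV-1 vpr copy, seeded at OD 0.01 in PMG+AL medium with 23 nL pinned compound. Grown 24 h at 30 degrees; viability read by BacTiter-Glo luminescence after 5 min.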
An asterisk follows results filed as active; ? = inconclusive; / = not tested or not shown; + = active, no number; [ ] = remark or other dose. Unless noted, calls follow the shape of the dose curve; as a rule, active = well fitted curve in the direction sought with a large enough effect; inconclusive = small, poorly fitted or top-dose-only effect, or another doubt; inactive = no such curve, though single readings can be large; an effect the other way counts as inactive or inconclusive. % is scaled to controls: 0 for no effect and ±100 for the full control effect.

SMILES | Sm TGR block | Giardia FBPA inh | FMDV antiviral | Tb PYK inh | HCMV inh | RE007 growth inh
COc1ccc(-c2cccc(NS(=O)(=O)c3ccc(NC(C)=O)cc3)c2)nn1 | -6% | / | -23% | -1% | -33 | /
Cc1nc2cc(NC(=O)C3CC34CCN(Cc3ccc(O)c(Cl)c3)CC4)ccc2s1 (stereo not given) | / | / | 6% | / | / | /
Cc1ccc(Cl)cc1N1CCN(C(=O)COc2ccc(S(=O)(=O)NC(C)C)cc2)CC1 | 0% | 0% | ? | 4% | -89* | 14%
COc1ccc(/C=C/C(=O)Nc2ccc3nc4n(c(=O)c3c2)CCCC4)cc1OC | 0% | 0% | -6% | 1% | -34 | -7%
COc1ccc(-n2c(SC(C)C(=O)Nc3ncc(Cl)cc3Cl)nc3ccccc32)cc1 (stereo not given) | -20% | -6% | -13% | 1% | -85* | 7%
Cc1ccc(-c2nnc3n2N=C(c2ccccc2Br)CS3)cc1 | -24% | 0% | -18% | 5% | -78* | -1%
CCCN1CCN(CC2=C(C(=O)OCC)C(c3ccc(Cl)cc3)NC(=O)N2)CC1 (stereo not given) | 2% | / | 0% | 5% | -10 | /
O=C(O)c1nccnc1C(=O)Nc1ccc(S(=O)(=O)N2CCOCC2)cc1 | 25µM* | -17% | -12% | 3% | 11 | -18%
O=C(CN1C(=O)C2(SCC(=O)N2c2ccc(F)cc2)c2ccccc21)NC1CCCCC1 (stereo not given) | 15% | / | -18% | -3% | -4 | /
CCc1ccc(CN2CCc3nc(Nc4ccc5c(c4)OCCO5)ncc3C2)cc1 | 13% | / | -14% | 4% | -36 | /
c1ccc(C2=Nn3c(nnc3-c3ccncc3)SC2)cc1 | -29% | 8% | -24% | 0% | -73* | -7%
O=C(CCl)c1ccc2c(c1)CCN2C(=O)C1CC1 | 7.1µM* | -10% | / | / | / | /
N[C@H]1CN(c2c(F)cc3c(=O)c(C(=O)O)cn(C4C[C@@H]4F)c3c2Cl)CC12CC2 (stereo not given in full) | / | / | / | -4% | / | /
Cc1cccc(NC(=S)N(CCN2CCOCC2)Cc2cc3cc4c(cc3[nH]c2=O)OCO4)c1 | 0% | -5% | -12% | 4% | -21 | -21%
CCN(C(=O)c1cc2c(s1)-c1ccccc1OC2)c1cc(Cl)ccc1OC | -2% | / | ? | 5% | -30 | /
S=C(N/N=C/c1ccc2ncccc2c1)Nc1cccnc1 | 2% | -20% | 14µM* | -2% | -71* | 3%
CCc1ccc(NC(=O)Cn2c(=O)n(CCC(=O)NCCc3ccc(Cl)cc3)c(=O)c3ccccc32)cc1 | -1% | / | -14% | -2% | -14 | /
COc1ccccc1CNC(=O)CS(=O)(=O)Cc1nc(-c2ccccc2C)oc1C | -35% | / | -9% | 0% | 0 | /
CCN(CC)S(=O)(=O)c1ccc(NC(=O)c2c(C)oc3ncnc(N4CCCCC4)c23)cc1 | 0% | / | 0% | -2% | -6 | /
CCCCC[C@@H](C)N1C[C@H](COCc2ccccc2)Oc2cc(N3CC[C@@H](N(C)C)C3)ccc2S1(=O)=O | / | / | -1% | -1% | -102* | -13%
CCn1cc(C(=O)N[C@@H](CCSC)C(=O)NCCN2CCOCC2)c(=O)c2cc3c(cc21)OCO3 | -3% | / | 13% | -7% | + | 13%
COc1ccccc1C(OC(=O)c1ccco1)C(=O)NC(C)(C)C (stereo not given) | -14% | 1% | -3% | 1% | -82* | 18%
COc1cccc(-c2nc(CS(=O)CC(=O)NCc3ccccc3Cl)c(C)o2)c1 (stereo not given) | 32µM* | -1% | 14% | 0% | 21 | 4%
CCOC(=O)c1c(SCCN2CCCCC2)n(-c2ccccc2)c(=S)n(-c2ccccc2)c1=O | / | / | 20µM* | 1% | 9 | 2%
CCOC(=O)c1c(-c2ccccc2)oc2ccc(O)c(CN3CCCC3)c12 | 8% | 3% | -22% | / | -62* | -1%[3.69 µM]
SMILES | Sm TGR block | Giardia FBPA inh | FMDV antiviral | Tb PYK inh | HCMV inh | RE007 growth inh
COc1ccc(C(C(=O)NC2CCCCC2)N(C(=O)CCl)c2ccc(C)cc2)cc1 (stereo not given) | 4% | 2% | ? | -3% | -99* | 4%
CCc1ccccc1N(C)C(=O)Nc1cn(CC(C)C)c(=O)c2ccccc12 | 17% | / | -17% | -9% | -4 | /
Cc1ccc2c(c1)N(CC(=O)NCc1ccccc1Br)C(=O)c1cccnc1O2 | -2% | / | -5% | 5%[15.4 µM] | 0 | /
O=C(NCCN1CCN(c2ccc([N+](=O)[O-])cc2)CC1)NCc1ccccc1 | ? | -2% | -21% | -9% | -94* | 1%
CCC(C)c1ccccc1NC(=O)C(C)NCCN(C)C (stereo not given) | 40µM* | ? | -20% | 0% | -37 | -4%
Cc1ccc2nc(/C(C#N)=C/c3ccc(O)c(O)c3)[nH]c2c1 | -1% | ? | 1% | -6% | 90 | -13%
CCOC(=O)C1=C(C)N=c2s/c(=C\c3ccncc3)c(=O)n2C1c1ccc2c(c1)OCO2 (stereo not given) | -14% | -14% | 25µM* | -12% | -13 | 6%
Nc1nc(-c2ccco2)cs1 | ? | ? | 24% | -3% | -9 | 2%
CCSC1=NC2(CCN(C(=O)NC3CCCCC3)CC2)N=C1c1ccc(OC)cc1 | 0% | / | -20% | 1% | -21 | /
O=C(NC(=S)Nc1ccccc1N1CCOCC1)c1ccc(Br)cc1 | -40% | -2% | 0% | 6% | -66* | 1%
O=C(CC1NCCNC1=O)Nc1ccc(F)c(Cl)c1 (stereo not given) | -2% | / | -14% | 1% | 51 | /
Cc1ccc(-n2c(C)cc(/C=C3/C(=O)NC(=O)N(Cc4ccco4)C3=O)c2C)cc1 | -33% | 1% | -22% | 2% | -37 | 4%
O=C1c2ccccc2C(=O)C1c1ccc(Br)cc1 | -8% | -14% | 27% | -3% | -32 | 2%
COc1ccc2cc(C(=O)NCc3ccc4c(c3)CCN4C(=O)c3ccccc3)[nH]c2c1 | 13% | / | ? | -5% | 19 | /
Cc1nc2c(C)c(C)c(C)c(C)c2nc1C | -8% | 6% | 7% | 0% | ? | -11%
